16 molecules from PubChem BioAssay can be followed below.

One assay has as its target Albumin (Bos taurus) (UniProt P02769). Put plainly: compounds binding labelled BSA control protein – biochemical, small-molecule microarray, Alexa647 label, 635/667 nm fluorescence, artefact control for SMM control protein annotation, profiling panel (AID 1118).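 Further: score merges 667 nm emission intensity and signal-to-noise per printed compound spot.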 The note with it: BSA-A647 binding, fluorescence 635 nm, higher = more signal.
The nature of assay [1]: probe aXIP binding to arrayed compounds – biochemical, NeuroSMM set, 635/667 nm fluorescence, primary screen (AID 1119).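 Further: probe is the protein aXip251-270 applied at 1 µg/mL to compound-printed slides; binding of probe to printed compounds measured as 667 nm fluorescence plus signal to noise.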 The note with it: small-molecule microarray, higher = more signal, called active from +8 up or from −8 down.
Assay [2] is described as follows: probe aNOTCH3 binding on compound microarray – biochemical, small-molecule microarray, 635/667 nm fluorescence, primary screen (AID 1120).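 Further: probe is a biotin-tagged antibody raised against NOTCH3 rather than NOTCH3 protein; score merges spot fluorescence near 667 nm with spot signal to noise.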 The note with it: higher = more signal.
The nature of assay [3]: probe aNOTCH2 binding on compound microarray – biochemical, small-molecule microarray, 635/667 nm fluorescence, primary screen (AID 1121).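 Further: score merges feature fluorescence read at 667 nm with its signal to noise.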 The note with it: higher = more signal.
Assay [4] concerns the target Carbonic anhydrase 2 (Homo sapiens) (UniProt P00918). Put plainly: compounds binding carbonic anhydrase 2 – biochemical, small-molecule microarray, Alexa647-labelled CAII, profiling panel (AID 1122). The settings on record: CAII-A647 binding fluorescence, higher = more signal.
Assay [5] in a line: COS7 lysate on small-molecule microarray, probe aHis, 635 nm (AID 1123).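 Further: z-score combines 667nm fluorescence intensity with signal-to-noise per printed compound spot.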 The settings on record: COS7 cell lysate, fluorescence, higher = more signal.
A short description of assay [6]: probe aLAP1 signal on lysate-treated microarray – cell lysate, small-molecule microarray, COS7 lysate, primary screen (AID 1124).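 Further: lysate comes from COS7 cells expressing LAP1 and is applied at 0.3 µg/mL; score merges spot fluorescence near 667 nm with signal-to-noise over triplicate slides.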 The settings on record: probe aLAP1, fluorescence, higher = more signal.
Another assay deals with Sam68 (KHDRBS1). Kind of assay: compounds binding KHDRBS1 protein – biochemical, small-molecule microarray, 635 nm fluorescence, primary screen (AID 1125).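 Further: score merges 667 nm channel intensity with signal to noise over triplicate slides.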 The note with it: higher = more signal.
Assay [7] has as its system Chordin-like protein 2 (CHRDL2). Put plainly: compounds binding chordin-like 2 – biochemical, small-molecule microarray, 635 nm fluorescence, primary screen (AID 1126).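 Further: printed compound slides probed with Chrdl2 protein at 4 µg/mL for 1 h at 4 C; score merges 667 nm emission intensity with signal to noise over three replicate slides.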 The settings on record: fluorescence 635 nm, higher = more signal.
Assay [8] concerns the target Concanavalin-A (Canavalia ensiformis) (UniProt P02866). Kind of assay: compounds binding concanavalin A lectin – biochemical, small-molecule microarray, Alexa647 label, 635 nm, artefact control for SMM control protein annotation, primary screen (AID 1127).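 Further: z combines 667 nm emission intensity with signal-to-noise across three replicate slides.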 The note with it: ConA-A647 binding fluorescence, higher = more signal.

Activity calls are given as the source filed them.

Albumin (Bos taurus), sequence (P02769 whole entry, looked up): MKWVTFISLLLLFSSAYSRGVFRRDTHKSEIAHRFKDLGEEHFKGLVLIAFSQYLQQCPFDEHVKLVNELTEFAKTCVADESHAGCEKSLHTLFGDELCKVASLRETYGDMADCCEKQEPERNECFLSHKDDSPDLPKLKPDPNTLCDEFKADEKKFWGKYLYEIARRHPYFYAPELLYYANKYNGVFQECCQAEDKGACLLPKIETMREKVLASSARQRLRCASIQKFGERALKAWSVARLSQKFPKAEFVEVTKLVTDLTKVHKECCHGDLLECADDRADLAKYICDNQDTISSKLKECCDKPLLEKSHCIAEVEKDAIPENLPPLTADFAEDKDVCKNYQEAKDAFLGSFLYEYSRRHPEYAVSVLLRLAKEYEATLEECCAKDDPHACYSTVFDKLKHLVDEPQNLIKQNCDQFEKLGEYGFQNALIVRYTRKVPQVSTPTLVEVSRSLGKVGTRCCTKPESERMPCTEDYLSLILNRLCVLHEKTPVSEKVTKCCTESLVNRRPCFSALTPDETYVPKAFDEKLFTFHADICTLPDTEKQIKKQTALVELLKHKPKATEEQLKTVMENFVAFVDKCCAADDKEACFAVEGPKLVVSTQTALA
Concanavalin-A (Canavalia ensiformis), sequence (P02866 whole entry, looked up): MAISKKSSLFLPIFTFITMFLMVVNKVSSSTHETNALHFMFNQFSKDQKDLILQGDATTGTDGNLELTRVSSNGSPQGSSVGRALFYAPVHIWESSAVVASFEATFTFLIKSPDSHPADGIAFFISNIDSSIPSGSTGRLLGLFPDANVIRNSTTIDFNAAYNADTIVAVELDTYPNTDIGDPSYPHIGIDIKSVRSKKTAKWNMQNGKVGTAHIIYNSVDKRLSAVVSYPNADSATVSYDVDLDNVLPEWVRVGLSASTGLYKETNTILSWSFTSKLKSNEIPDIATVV

`CN(C)CCCNC(=O)[C@@H]1c2ccccc2C(=O)N(Cc2ccccc2Cl)[C@H]1c1ccc(CO)cc1`: the composite z-score in the assay with Albumin (Bos taurus) was 0.301; in [2], -0.236; in [3] it was -0.0993; in assay [4] it was 0.73; in [5], 1.17; in assay [6] it was 0.982. Moreover, the composite z-score with Sam68 (KHDRBS1) was 0.671; in assay [7], -0.349; in assay [8], -0.284. Besides, in assay [1], the composite Z-score was 0.247 (inactive).
For `O=C1O[C@H](c2ccccc2)[C@H](c2ccccc2)N2[C@H]1[C@@H](C(=O)N1CCN(c3ncccn3)CC1)[C@]1(C(=O)Nc3ccc(C#CC4(O)CCCCCC4)cc31)[C@H]2c1ccc(OCCO)cc1`, the composite z-score in the assay with Albumin (Bos taurus) was determined as 0.0591; in assay [2], 1.39; in assay [3], 0.606; in [4], 0.62; in [5], 3.46; in assay [6], 1.61. For the same molecule, the figures for the composite z-score (in the assay with Sam68 (KHDRBS1); in assay [7]; in assay [8]) were 1.29, 1.41 and 1.1, respectively. Also, in [1], the composite Z-score is 6.42 (inactive).
As for `CC(C)Cc1ccc(CN2CC[C@@H](NC(=O)Nc3ccccc3)C2)cc1`, the composite z-score in the assay with Albumin (Bos taurus) is 0.476; in assay [2] it was -0.133; in [3], -0.0974; in assay [4], 0.119; in assay [5] it was -0.104; in assay [6] it was 0.397. Also, the results for the composite z-score (in the assay with Sam68 (KHDRBS1); in assay [7]; in assay [8]) were -0.0489, 0.214 and -0.0211, respectively. The composite Z-score in assay [1] was -0.119 (inactive).
`COc1ccc([Si](C)(C)[C@@H]2[C@@H](CC(=O)N3Cc4ccccc4C[C@H]3CO)O[C@]3(C(=O)N(Cc4cccc(N5C(=O)c6cccc7cccc5c67)c4)c4ccccc43)[C@H]2C)cc1`: the composite z-score with Albumin (Bos taurus) was -0.566; in assay [2], 0.143; in [3] it was -0.0928; in assay [4] it was 0.598; in [5], 1.26; in assay [6] it was -0.235. In addition, the figures for the composite z-score (with Sam68 (KHDRBS1); in assay [7]; in assay [8]) were 0.817, 1.27 and 1.12, respectively. Also, the composite Z-score in [1] was -0.0894 (inactive).
As to `CC(C)N1CC=CC23O[C@@H]4C=CCOC(=O)[C@@H]4[C@H]2C(=O)N(CCCO)[C@@H]3C1=O` (stereo not given in full), the composite z-score with Albumin (Bos taurus) is 1.05; in assay [2], -0.145; in [3], -0.118; in assay [4], 0.863; in [5] it was 2.76; in assay [6], 0.633. Besides, the composite z-score with Sam68 (KHDRBS1) was 0.234; in [7], -0.73; in assay [8] it was 0.234. The composite Z-score in assay [1] was 2.17 (inactive).
As for `CN1C(=O)C2C=CC(C(O)c3ccc(F)cc3)N(Nc3ccccc3)C2C1=O` (stereo not given), the composite z-score with Albumin (Bos taurus) is 0.884; in [2], 0.0562; in assay [3] it was -0.14; in assay [4], 0.721; in assay [5], 1.64; in assay [6], -0.481. In addition, the composite z-score in the assay on Sam68 (KHDRBS1) was 0.57; in assay [7] it was -0.623; in assay [8], 0.808. For the same molecule, the composite Z-score in assay [1] is 0.21 (inactive).
Consider `O=C1OCC=C[C@H]2OC34C=CCN(c5ccc(Cl)cc5)C(=O)[C@H]3N(CCO)C(=O)[C@@H]4[C@@H]12` (stereo not given in full), for which the composite z-score in the assay with Albumin (Bos taurus) is -0.212; in assay [2] it was -0.306; in assay [3] it was -0.211; in assay [4] it was 0.903; in assay [5], 2.81; in assay [6], 0.0653. The composite z-score in the assay with Sam68 (KHDRBS1) was -0.381; in assay [7] it was -1.52; in assay [8], -0.606. Further, the composite Z-score in assay [1] is 0.703 (inactive).
On to `COCCOC(=O)N1C(=O)[C@@]2(c3cc(C#CC4=CCCCC4)ccc31)[C@H](C(N)=O)[C@H]1C(=O)O[C@H](c3ccccc3)[C@H](c3ccccc3)N1[C@@H]2c1ccccc1OCCO`, for which the composite z-score with Albumin (Bos taurus) was -0.24; in [2] it was -0.0057; in assay [3], -0.114; in assay [4], 0.652; in assay [5] it was 1.59; in assay [6] it was 0.806. In addition, the figures for the composite z-score (with Sam68 (KHDRBS1); in assay [7]; in assay [8]) were 1.31, 0.588 and 1.11, respectively. Moreover, the composite Z-score in assay [1] is -0.0254 (inactive).
For `COc1cccc(/C=C/C=O)c1`, the composite z-score was 0.865 with Albumin (Bos taurus); 0.147 in [2]; 0.142 in assay [3]; -0.124 in [4]; 0.155 in assay [5]; -0.12 in assay [6]. The composite z-score was -0.146 in the assay with Sam68 (KHDRBS1), 0.552 in assay [7] and -0.52 in [8]. The composite Z-score in assay [1] was -0.245 (inactive).
In the case of `C=CCNC(=O)[C@@H]1[C@H]2C(=O)O[C@H](c3ccccc3)[C@H](c3ccccc3)N2[C@H](c2ccc(O)cc2)[C@@]12C(=O)N(C(=O)OCCOC)c1ccc(C#CC3(O)CCCCCC3)cc12`, the composite z-score in the assay with Albumin (Bos taurus) is -0.632; in [2], -0.416; in assay [3], -0.153; in assay [4], -0.742; in assay [5], -0.642; in [6], -0.547. For the same molecule, the composite z-score with Sam68 (KHDRBS1) is -0.669; in [7], -2.57; in [8] it was -0.533. Besides, in assay [1], the composite Z-score was -0.245 (inactive).
As to `COCCOC(=O)N1C(=O)[C@@]2(c3cc(C#CCCO)ccc31)[C@H](C(=O)Nc1nc3ccccc3s1)[C@H]1C(=O)O[C@H](c3ccccc3)[C@H](c3ccccc3)N1[C@@H]2c1ccccc1OCCO`, the composite z-score in the assay with Albumin (Bos taurus) turned out to be 0.623; in assay [2], 0.436; in assay [3], 0.297; in assay [4], 0.542; in assay [5], 1.22; in assay [6] it was 0.627. In addition, the results for the composite z-score (in the assay with Sam68 (KHDRBS1); in [7]; in [8]) were 1.29, 0.524 and 1.14, respectively. The composite Z-score in assay [1] is 0.0088 (inactive).
As for `COCCCNC(=O)[C@]1(CCS(=O)(=O)c2ccccc2)N=C(c2ccc(OCCCO)cc2)O[C@@H]1c1ccccc1CN=[N+]=[N-]`, the composite z-score with Albumin (Bos taurus) was 1.05; in assay [2] it was 0.271; in assay [3] it was 0.228; in [4] it was 0.735; in assay [5] it was 2.79; in assay [6] it was 0.295. The composite z-score in the assay on Sam68 (KHDRBS1) is 1.3; in assay [7], -0.79; in assay [8] it was 1.24. Further, in [1], the composite Z-score was 0.0933 (inactive).
In the case of `CCOC(=O)C1=CC[C@@H](c2ccccc2C(F)(F)F)N(S(=O)(=O)c2ccc(C)cc2)[C@H]1c1ccc(C#N)cc1`, the composite z-score with Albumin (Bos taurus) was 0.733; in [2], 0.223; in [3], -0.0211; in [4] it was 0.675; in assay [5], 0.791; in [6], 1.25. Besides, the composite z-score in the assay with Sam68 (KHDRBS1) came out at 0.892; in assay [7] it was 0.475; in assay [8], 1.11. For the same molecule, in [1], the composite Z-score is -0.554 (inactive).
With `C=CC[C@@]1(C(=O)N2CCOCC2)N=C(c2ccc(OCCCO)cc2)O[C@@H]1c1ccccc1CN=[N+]=[N-]`, the composite z-score worked out at 0.774 with Albumin (Bos taurus); 0.405 in [2]; 0.083 in [3]; 0.527 in assay [4]; 2.89 in assay [5]; 1.41 in assay [6]. Besides, the values for the composite z-score (in the assay with Sam68 (KHDRBS1); in [7]; in [8]) were 1.33, -0.186 and 1.16, respectively. Further, the composite Z-score in assay [1] is 0.28 (inactive).
As for `C=C(C(=O)CC[C@@H](OC(C)=O)c1ccc(CO)o1)C(C)C`, the composite z-score in the assay with Albumin (Bos taurus) is -0.307; in assay [2], 0.706; in assay [3], -0.0911; in assay [4] it was 0.846; in assay [5] it was 0.445; in assay [6], 0.119. Further, the results for the composite z-score (in the assay with Sam68 (KHDRBS1); in assay [7]; in assay [8]) were 0.285, 0.8 and 0.771, respectively. In addition, in [1], the composite Z-score is 1.58 (inactive).
`[N-]=[N+]=Nc1ccccc1[C@H]1OC(c2ccc(OCCCO)cc2)=N[C@@]1(Cc1ccccc1)C(=O)N1CCCCC1`: the composite z-score with Albumin (Bos taurus) came out at 0.899; in [2] it was 0.369; in [3], 0.208; in assay [4], 0.38; in [5], 2.36; in [6], 0.19. Moreover, the composite z-score in the assay with Sam68 (KHDRBS1) was 1.13; in assay [7] it was 0.618; in assay [8], 1.19. Besides, the composite Z-score in [1] was 0.498 (inactive).
